# Results as given in PubChem BioAssay (NCATS).
# Inconclusive results are not listed. A call without a number means that no potency is given here. A number with no mark means an inactive call. Active and inactive are the calls of the source. Calls follow the shape of the dose curve; as a rule, active = well fitted inhibition curve with a large enough effect; inconclusive = small, poorly fitted or top-dose-only effect; inactive = flat fitted curve, though single readings scatter. *1 amine or outer side, *2 acyl side, *3 side chain or, on linkers, in order; H or OH if unused. Where a SMILES comes first, the peptide text is derived from it. Side-chain parts run from the residue outwards. [ ]: non-standard residue; d: D form. The star is where a group is joined. Ethylenediamine = C(CN[*:2])N[*:1]; Hyp = O=C(O)[C@@H]1C[C@@H](O)CN1; Phg = N[C@H](C(=O)O)c1ccccc1; CO = O=C([*:1])[*:2]; Bn = c1ccc(C*)cc1
# Legend:
# [1] = target: Glutathione peroxidase 1 (Homo sapiens) (UniProt P07203); test: Primary qHTS Assay for Inhibitors of Recombinant Selenoprotein Glutathione Peroxidase 1 (GPX1) (AID 1845191); conditions: recombinant GPX1, GR-coupled NADPH fluorescence, 15 min; series mostly up to 48.8 µM
# Chain of Glutathione peroxidase 1 (Homo sapiens) (P07203 whole entry, looked up): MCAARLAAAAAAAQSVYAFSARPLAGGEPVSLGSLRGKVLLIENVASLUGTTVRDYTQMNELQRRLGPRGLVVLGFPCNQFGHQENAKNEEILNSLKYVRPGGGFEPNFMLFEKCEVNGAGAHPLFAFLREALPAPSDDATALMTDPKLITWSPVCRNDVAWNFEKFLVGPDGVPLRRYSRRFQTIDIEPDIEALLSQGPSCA
# Summary of the method: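 GR-coupled readout: NADPH consumption tracked by fluorescence, ex 340/em 450 nm, at t=0 and after 15 min at RT. Final mix 10 nM GPX1, 1 mM GSH, 0.5 mM CHP, 0.5 mM NADPH, 100 nM GR, 0.01% BSA, following 30 min enzyme–compound preincubation.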
# [2] = target: Phospholipid hydroperoxide glutathione peroxidase GPX4 (Homo sapiens) (UniProt P36969); test: Primary qHTS Assay for Inhibitors of Recombinant Selenoprotein Glutathione Peroxidase 4 (GPX4) (AID 1845192); conditions: recombinant GPX4, GR-coupled NADPH fluorescence, 15 min; series mostly up to 50 µM
# Chain of Phospholipid hydroperoxide glutathione peroxidase GPX4 (Homo sapiens) (P36969 whole entry, looked up): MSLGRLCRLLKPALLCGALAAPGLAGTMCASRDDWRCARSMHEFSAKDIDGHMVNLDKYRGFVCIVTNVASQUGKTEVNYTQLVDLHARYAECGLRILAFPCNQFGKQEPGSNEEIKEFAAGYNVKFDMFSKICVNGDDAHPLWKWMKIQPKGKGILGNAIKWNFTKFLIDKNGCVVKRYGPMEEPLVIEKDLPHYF
# Summary of the method: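 Steps: GPX4 plus compound, 30 min RT; add GR/GSH/NADPH master mix; start with cumene hydroperoxide; read 340/450 nm fluorescence at 0 and 15 min. Finals were 200 nM GPX4, 1 mM GSH, 0.5 mM CHP, 0.5 mM NADPH, 100 nM GR.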
# Also: nearly all actives have a fitted effect of over 65% in size.
# Potency is read from the fitted curve at half-maximal effect.
smiles,measurement,setting,value
CCCCC[C@@H](O)CC[C@H]1[C@@H]2Cc3cccc(OCC(=O)O)c3C[C@@H]2C[C@@H]1O,Potency,[1],inactive
same,Potency,[2],inactive
O=C(OC1C[C@@H]2CC3C[C@@H](C1)N2CC3=O)c1c[nH]c2ccccc12 (some centres undefined),Potency,[1],inactive
same,Potency,[2],inactive
OB1OCc2cc(F)ccc21,Potency,[1],inactive
same,Potency,[2],inactive
CSCC[C@H](N)C(=O)O,Potency,[1],inactive
same,Potency,[2],inactive
CC(=O)OC1CC(OC2C(O)CC(OC3C(O)CC(OC4CCC5(C)C(CCC6C5CCC5(C)C(C7=CC(=O)OC7)CCC65O)C4)OC3C)OC2C)OC(C)C1O (centres undefined),Potency,[1],inactive
same,Potency,[2],inactive
CC(C=CC1=C(C)CCCC1(C)C)=CC=CC(C)=CC(=O)Oc1c(C)c(C)c2c(c1C)CC[C@@](C)(CCC[C@H](C)CCC[C@H](C)CCCC(C)C)O2,outcome,[1],inactive [at 4.49 µM]
same,outcome,[2],inactive [at 4.52 µM]
CCC[C@@H]1C[C@@H](C(=O)N[C@@H](C2O[C@H](SC)[C@H](O)[C@@H](O)[C@H]2O)[C@H](C)Cl)N(C)C1 (some centres undefined),Potency,[1],inactive
same,Potency,[2],inactive
CO[C@H]1C[C@@H]2CC[C@@H](C)[C@@](O)(O2)C(=O)C(=O)N2CCCC[C@H]2C(=O)O[C@H]([C@H](C)C[C@@H]2CC[C@@H](OCCO)[C@H](OC)C2)CC(=O)[C@H](C)/C=C(/C)[C@@H](O)[C@@H](OC)C(=O)[C@H](C)C[C@H](C)\C=C/C=C\C=C/1C,Potency,[1],inactive
same,Potency,[2],3.98 µM (active)
COc1ccc(-c2c(Cl)ncn2-c2ccc(S(N)(=O)=O)cc2)cc1F,Potency,[1],inactive
same,Potency,[2],inactive
CCC1(C)OC(=O)N(C)C1=O (centres undefined),Potency,[1],inactive
same,Potency,[2],inactive
CNCC(=O)OCc1cccnc1N(C)C(=O)OC(C)[n+]1cnn(C[C@](O)(c2cc(F)ccc2F)[C@@H](C)c2nc(-c3ccc(C#N)cc3)cs2)c1 (some centres undefined),Potency,[1],inactive
same,Potency,[2],inactive
NCCCC[C@@H]1NC(=O)[C@@H](Cc2c[nH]c3ccccc23)NC(=O)[C@H](c2ccccc2)NC(=O)[C@@H]2C[C@@H](OC(=O)NCCN)CN2C(=O)[C@H](Cc2ccccc2)NC(=O)[C@H](Cc2ccc(OCc3ccccc3)cc2)NC1=O (cyclo([Hyp]([CO-Ethylenediamine])[Phg][dW]KY(Bn)F)),Potency,[1],inactive
same,Potency,[2],inactive
C[C@H](Cc1cc2c(c(C(N)=O)c1)N(CCCO)CC2)NCCOc1ccccc1OCC(F)(F)F,Potency,[1],inactive
same,Potency,[2],inactive
Cc1cc2nc3c(=O)[nH]c(=O)nc-3n(C[C@H](O)[C@H](O)[C@H](O)COP(=O)(O)OP(=O)(O)OC[C@H]3O[C@@H](n4cnc5c(N)ncnc54)[C@H](O)[C@H]3O)c2cc1C,Potency,[1],inactive
same,Potency,[2],inactive
CCN1CCC(=C2c3ccccc3CCc3ccccc32)C1C (centres undefined),Potency,[1],inactive
same,Potency,[2],inactive
O=P(O)(O)OC1C(OP(=O)(O)O)C(OP(=O)(O)O)C(OP(=O)(O)O)C(OP(=O)(O)O)C1OP(=O)(O)O (centres undefined),Potency,[1],inactive
same,Potency,[2],inactive
CCCN1C[C@@H](NS(=O)(=O)N(CC)CC)C[C@@H]2Cc3c(O)cccc3C[C@H]21,Potency,[1],inactive
same,Potency,[2],inactive
COCC1=C(C(=O)OC(C)OC(=O)OC(C)C)N2C(=O)[C@@H](NC(=O)/C(=N/OC)c3csc(N)n3)[C@H]2SC1 (some centres undefined),Potency,[1],9.04 µM (active)
same,Potency,[2],10 µM (active)
CCC(=C(CC)c1ccc(OP(=O)(O)O)cc1)c1ccc(OP(=O)(O)O)cc1,"activity, negative = inhibition",[1],1.38% [at 0.4 µM]
same,"activity change, negative = inhibition",[2],1.61% [at 0.409 µM]
CO/N=C(\C(=O)N[C@@H]1C(=O)N2C(C(=O)O)=C(Cn3ccc(=N)n3CCO)CS[C@H]12)c1csc(N)n1,Potency,[1],18 µM (active)
same,Potency,[2],inactive
OC[C@H]1O[C@H](O)[C@H](O)[C@@H](O)[C@@H]1O,Potency,[1],inactive
same,Potency,[2],inactive
COc1cc2c(cc1OC)[C@H]1C[C@@H](OC(=O)[C@@H](N)C(C)C)[C@H](CC(C)C)CN1CC2,Potency,[1],inactive
same,Potency,[2],inactive
CC1CCCC(C)N1C(=S)Nc1cccc(C(F)(F)F)c1 (centres undefined),Potency,[1],22.7 µM (active)
same,Potency,[2],11.2 µM (active)
CCC(CN)CC(C)CNCC(O)CNCC(CC)CC(CC)CN (centres undefined),Potency,[1],inactive
same,Potency,[2],inactive
Cc1cc(CC(C)C[Si](C)(O[Si](C)(C)C)O[Si](C)(C)C)c(O)c(-n2nc3ccccc3n2)c1 (centres undefined),Potency,[1],inactive
same,Potency,[2],inactive
CCCCCCCCN=C(N)NC(N)=NCc1ccc(Cl)c(Cl)c1,Potency,[1],inactive
same,Potency,[2],inactive
CO[C@@H]1C[C@H](O[C@H]2[C@H](C)[C@H](O[C@@H]3O[C@@H](C)C[C@@H](N(C)C)[C@H]3OC(C)=O)[C@H](C)C[C@]3(CO3)C(=O)[C@H](C)[C@H](OC(C)=O)[C@H](C)[C@H](C)OC(=O)[C@@H]2C)O[C@H](C)[C@H]1OC(C)=O,Potency,[1],inactive
same,Potency,[2],inactive
CCCCCCC(COC(=O)c1cccnc1)(COC(=O)c1cccnc1)COC(=O)c1cccnc1,Potency,[1],inactive
same,Potency,[2],inactive
C#C[C@]1(O)CC[C@H]2[C@@H]3CCC4=CC(=O)CC[C@@H]4[C@H]3C(=C)C[C@@]21CC,Potency,[1],inactive
same,Potency,[2],inactive
CCC(C)CC(C)CCCCCCCCC(=O)N[C@H]1C[C@@H](O)[C@@H](NCCN)NC(=O)[C@@H]2[C@@H](O)CCN2C(=O)[C@H]([C@H](O)CCN)NC(=O)[C@H]([C@@H](O)[C@H](O)c2ccc(O)cc2)NC(=O)[C@@H]2C[C@@H](O)CN2C(=O)[C@H]([C@@H](C)O)NC1=O (some centres undefined),Potency,[1],inactive
same,Potency,[2],inactive
CCC(=O)Oc1ccc2c(c1)CC[C@@H]1[C@H]2CC[C@]2(C)[C@@H](OC(=O)CC)CC[C@@H]12,Potency,[1],inactive
same,Potency,[2],inactive
CCC(=O)O[C@]1(C(=O)COC(C)=O)CC[C@H]2[C@@H]3CCC4=CC(=O)CC[C@]4(C)[C@H]3[C@@H](O)C[C@@]21C,Potency,[1],inactive
same,Potency,[2],inactive
Cn1cc(OCC(O)CNC(C)(C)C)c2ccccc2c1=O (centres undefined),Potency,[1],inactive
same,Potency,[2],inactive
COc1cc(N)cn[n+]1-c1ccccc1,Potency,[1],inactive
same,Potency,[2],inactive
O=C1[C@@H]2[C@H]3CC[C@H](C3)[C@@H]2C(=O)N1C[C@@H]1CCCC[C@H]1CN1CCN(c2nsc3ccccc23)CC1,Potency,[1],inactive
same,Potency,[2],inactive
CN(C)CC(=O)O,Potency,[1],inactive
same,Potency,[2],inactive
CCC(C)C(NC(=O)C(Cc1ccc(O)cc1)NC(=O)C(NC(=O)C(CCCN=C(N)N)NC(=O)C(N)CC(=O)O)C(C)C)C(=O)NC(Cc1cnc[nH]1)C(=O)N1CCCC1C(=O)NC(Cc1ccccc1)C(=O)O (centres undefined),Potency,[1],inactive
same,Potency,[2],inactive
CC1CC2C3CCC4=CC(=O)C=CC4(C)C3(F)C(O)CC2(C)C1(O)C(=O)COC(=O)c1cccc(S(=O)(=O)O)c1 (centres undefined),Potency,[1],inactive
same,Potency,[2],20 µM (active)
CCC(=O)O[C@@H]1[C@@H](C)O[C@@H](O[C@H]2[C@H](N(C)C)[C@@H](O)[C@H](O[C@H]3[C@@H](CC=O)C[C@@H](C)[C@@H](OC(C)=O)/C=C/C=C/C[C@@H](C)OC(=O)C[C@@H](OC(=O)CC)[C@@H]3OC)O[C@@H]2C)C[C@]1(C)OC(C)=O,Potency,[1],inactive
same,Potency,[2],inactive
CNc1ncc(-c2ccc3c(=O)c(C(=O)O)cn(C4CC4)c3c2C)cc1C,Potency,[1],inactive
same,Potency,[2],inactive
CC(=O)OCC1=C(C(=O)O)N2C(=O)[C@@H](NC(=O)[C@H](N)c3ccccc3)[C@H]2SC1,Potency,[1],10.1 µM (active)
same,Potency,[2],15.8 µM (active)
C=C1/C(=C/C=C2\CCC[C@]3(C)[C@@H]([C@H](C)CC[C@@H](O)C(C)C)CC[C@@H]23)C[C@@H](O)C[C@@H]1O,Potency,[1],inactive
same,Potency,[2],15.8 µM (active)
CCCCCCCCCCCCCCCCCCCCCCCCCCCCO,outcome,[1],inactive [at 0.4 µM]
same,outcome,[2],inactive [at 0.409 µM]
OC[C@H]1O[C@H](O[C@H]2[C@H](O)[C@@H](O)[C@H](O)O[C@@H]2CO)[C@H](O)[C@@H](O)[C@@H]1O,Potency,[1],inactive
same,Potency,[2],inactive
O=[N+]([O-])c1ccc(/C=C/c2cccc(CO)n2)o1,Potency,[1],inactive
same,Potency,[2],inactive
CCC1OC(=O)[C@H](C)C(=O)[C@H](C)[C@@H](OC2O[C@H](C)C[C@H](N(C)C)[C@H]2O)[C@](C)(OC)C[C@@H](C)C(=O)[C@@H](C)[C@@H]2N(CCCCn3cnc(-c4cccnc4)c3)C(=O)O[C@]12C (some centres undefined),Potency,[1],inactive
same,Potency,[2],inactive
C[C@](C#N)(COc1cc(C#N)ccc1C(F)(F)F)NC(=O)c1ccc(SC(F)(F)F)cc1,Potency,[1],inactive
same,Potency,[2],inactive
OC[C@H]1O[C@@H](OC[C@H]2O[C@@H](O[C@@H]3[C@@H](O)[C@H](O)O[C@H](CO)[C@H]3O)[C@H](O)[C@@H](O[C@@H]3O[C@H](CO)[C@@H](O)[C@H](O)[C@H]3O)[C@@H]2O)[C@H](O)[C@@H](O)[C@@H]1O,Potency,[1],inactive
same,Potency,[2],inactive
[Mn].[O]=[Mn][OH].[O]=[Mn][OH],Potency,[1],inactive
same,Potency,[2],inactive
C[N+]1(C)C2CC[C@H]1CC(OC(=O)C(O)c1ccccc1)C2 (some centres undefined),Potency,[1],inactive
same,Potency,[2],inactive
O=C(O)C(O)[C@H](O)[C@H](O)[C@H](O)[C@H](O)CO (some centres undefined),Potency,[1],inactive
same,Potency,[2],inactive
Cc1ncc([N+](=O)[O-])n1CCOC(=O)c1ccccc1,Potency,[1],inactive
same,Potency,[2],inactive
CCCC(=O)O[C@]1(C(=O)COC(C)=O)CC[C@H]2C3C[C@H](F)C4=CC(=O)C=C[C@]4(C)[C@@]3(F)[C@@H](O)C[C@@]21C (some centres undefined),Potency,[1],inactive
same,Potency,[2],inactive
O=C(O)[C@@H]1C(=CCO)O[C@@H]2CC(=O)N12,Potency,[1],inactive
same,Potency,[2],inactive
CCCC[C@H](C)C[C@H](O)/C=C/[C@H]1[C@H](O)CC(=O)[C@@H]1CCCC/C=C/C(=O)O,Potency,[1],inactive
same,Potency,[2],inactive
CC(OC(=O)OC1CCCCC1)OC(=O)C1=C(CSc2nnnn2CCN(C)C)CS[C@@H]2[C@H](NC(=O)Cc3csc(N)n3)C(=O)N12 (some centres undefined),Potency,[1],7.18 µM (active)
same,Potency,[2],8.91 µM (active)
CC(C)CCC[C@@H](C)[C@H]1CC[C@H]2[C@@H]3CC=C4C[C@@H](O)CC[C@]4(C)[C@@H]3CC[C@]12C,Potency,[1],inactive
same,Potency,[2],inactive
